# HT1080-NT tox: kills 2HG-producing HT-1080-NT fibrosarcoma cells | HT-1080-NT fibrosarcoma viability, CellTiter-Glo ATP luminescence, 48 h | Potency, µM (doses to about 46.1 µM), for the others: top-dose activity, negative = less viability, usual class: cytotoxic | 360,000 compounds, 1.6% hits | AID 686970;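 also: NT is the 2HG producing partner of a matched IDH1 knockdown line; potency is read from the fitted curve at half-maximal effect; 0% = DMSO-treated cells and -100% = media-only wells without cells; nearly all actives have a fitted effect of over 55% in size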
#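 Viability by CellTiter-Glo luminescence after 48 h compound exposure at 37C of HT-1080-NT cells (750/well, RPMI, 5% FBS). % activity scaled between DMSO wells and medium-only wells, then curve-fitted and categorized by curve class.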
# uPA surface inh: blocks generation of uPA at the cell surface; 330,000 compounds, 0.31% hits; Potency, µM (doses to about 38.3 µM), for the others: at the highest dose activity change, negative = inhibition, most hits filed as inhibitors; cell surface uPA generation assay, qHTS; active = well fitted inhibition curve with a large enough effect; inconclusive = small, poorly fitted or top-dose-only effect; inactive = no such curve, though single readings can be large or run the other way; tested in mouse RAW 264.7 cells; also: potency is read from the fitted curve at half-maximal effect; nearly all actives have a fitted effect of over 55% in size
# HT1080 IDH1KD tx: kills HT-1080 cells with IDH1 knockdown; Potency, µM (top dose mostly 46.1 µM), for the others: top-dose activity, negative = toxicity, actives largely listed as cytotoxic; HT-1080 IDH1 knockdown viability, ATP luminescence, 48 h; AID 686971; 360,000 compounds, 2% hits;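 also: potency is read from the fitted curve at half-maximal effect; 0% = DMSO wells and -100% = cell-free medium wells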
#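 IDH1KD HT-1080 cells, 750/well, RPMI + 5% FBS; compound pinned after 2 h settling; 48 h, 37 °C; CellTiter-Glo luminescence; % activity normalised to DMSO and no-cell wells; curves fitted, classed by r2 and efficacy.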
# TDP1 cell CPT: growth inhibition of DT40 Tdp1-/-;hTDP1 cells with camptothecin (screen for TDP1 inhibitors); chicken DT40 Tdp1-/-;hTDP1 cells + 20 nM CPT, ATP luminescence, 48 h; Potency, µM (series often up to 46.2 µM), inactives show at the highest dose activity change, negative = growth inhibition, usual class: inhibitors; 420,000 compounds, 12% hits; AID 686979; also: potency is read from the fitted curve at half-maximal effect; nearly all actives have a fitted effect of over 55% in size
#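 Chicken DT40 Tdp1-/- cells complemented with human TDP1, 400 cells/well, exposed to compounds plus 20 nM camptothecin for at least 48 h at 37 C; viability read as ATP content by CellTiter-Glo luminescence.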
# IL1B secr inh: blocks inflammasome-driven IL-1 beta release. 360,000 compounds, 4.7% hits. activity change, % at 57.5 µM. THP-1 LPS/ATP IL-1B secretion, AlphaLISA, 16 h; stronger effect = lower value. AID 743279; in the data active = activity change below about -50%; inconclusive = mostly about -30% to -49%
#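 Secreted IL-1B measured by AlphaLISA bead assay after 16 h compound exposure of THP-1 cells; compounds (final up to 57.5 uM) added 1 h before LPS (250 ng/mL) and ATP (1.25 mM) stimulation; lower signal means less secretion.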
# DT40 TDP1 no CPT: qHTS for Inhibitors of human tyrosyl-DNA phosphodiesterase 1 (TDP1): qHTS in cells in absence of CPT. DT40 Tdp1-/- hTDP1 cells, no CPT, ATP luminescence, 48 h. Potency, µM (doses to about 46.2 µM), for inactives: at the top dose activity change, negative = growth inhibition, hits mostly inhibitors. 420,000 compounds, 15% hits. AID 686978, 2013; also: potency is read from the fitted curve at half-maximal effect; nearly all actives have a fitted effect of over 55% in size
#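 Stably hTDP1-transfected Tdp1-null chicken DT40 cells were treated with library compounds minus camptothecin and grown for at least 48 hr at 37 °C, after which cellular ATP was quantified by luminescence.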
# * = called active by the depositor; u = inconclusive; x = no result shown. This is a sample that favours compounds with a hit; in the whole collection about 19% have one here. Unless noted, calls follow the shape of the dose curve; as a rule, active = well fitted curve in the direction sought with a large enough effect; inconclusive = small, poorly fitted or top-dose-only effect, or another doubt; inactive = no such curve, though single readings can be large; an effect the other way counts as inactive or inconclusive. Unless noted, % is scaled to controls: 0 for no effect and ±100 for the full control effect.
SMILES,HT1080-NT tox,uPA surface inh,HT1080 IDH1KD tx,TDP1 cell CPT,IL1B secr inh,DT40 TDP1 no CPT
CCOc1cc(/C=N/NC(=O)c2ccc(CN3CCOCC3)cc2)ccc1OCc1ccccc1,0.4%,-0.2%,-1.2%,u,41.9,18.4µM*
Cc1cc(C)cc(C(=O)C[n+]2cccc(Br)c2)c1,x,x,x,-10.8%,x,-7.0%
O=C(CSc1nnnn1-c1ccc(Cl)cc1)NC(=O)Nc1ccc2c(c1)OCCO2,0.0%,-3.5%,-10.4%,-26.6%,23.1,1.0%
CCOc1cc(C2C(C(=O)OC)=C(C)NC3=C2C(=O)c2ccccc23)ccc1OC (configuration not stated),x,x,x,u,x,20.6µM*
Cc1cc(C)c2nc(C)cc(Nc3cccc(C(=O)O)c3)c2c1,x,x,x,-9.9%,x,-0.1%
CCc1ccc(-c2cc(C)no2)cc1S(=O)(=O)Nc1cc(OC)c(OC)c(OC)c1,x,x,x,16.4µM*,x,16.4µM*
Cc1ccc(NC(=O)Cn2cc(S(=O)(=O)N3CCC(C)CC3)c3ccccc3c2=O)c(Br)c1,x,x,x,-22.3%,x,-22.8%
CS(=O)(=O)N1CCC(Oc2ccccc2C(=O)NCCCc2cccnc2)CC1,10.2%,-1.9%,15.7%,-26.6%,10.8,-25.5%
COC(=O)c1ccc2c(=O)n(CCN3CCOCC3)c(SCC(=O)NCc3ccccc3)nc2c1,5.2%,-2.9%,10.7%,3.4%,-0.9,-29.5%
O=C(CCn1c(=O)oc2ccc(Cl)cc21)N1CCN(Cc2ccccc2)CC1,5.1%,2.7%,0.7%,-28.6%,-26.0,-11.6%
CCc1ccc(Cn2nnc(C(=O)Nc3ccc(C)cc3)c2N)cc1,x,x,x,-5.7%,x,1.6%
O=C(NCc1ccccc1)c1cc(C2CCCCN2S(=O)(=O)c2ccccc2)on1 (configuration not stated),0.1%,x,-1.6%,u,27.2,25.9µM*
Cn1c(SCC(=O)N2CCOCC2)nc2c(c1=O)SCC2,-3.7%,2.3%,-0.7%,-1.6%,-12.3,-9.8%
COc1cccc(CNC(=O)CCCCCNC(=O)N2CCn3c2nc2ccccc23)c1,5.4%,3.7%,17.2%,16.4µM*,9.7,-27.5%
NCCCCCCCCCCNS(=O)(=O)c1cccc2c(Cl)cccc12,x,x,x,u,x,12.6µM*
Cc1oc(-c2ccccc2NC(=O)c2cccnc2)nc1CNC(=O)c1ccc(N(C)C)cc1,x,x,x,0.7%,x,-15.7%
Cc1ccc(C2CN=NC23CCc2ccccc2C3=O)cc1 (configuration not stated),-0.4%,-5.4%,-11.8%,25.9µM*,12.8,25.9µM*
CC(=O)c1cccc(CN2CCC(CO)(CCCc3ccccc3)CC2)c1,2.6%,1.1%,0.3%,u,-18.1,23.1µM*
COc1ccc(Cl)c(Cn2c(NCc3ccco3)nc3c2c(=O)n(C)c(=O)n3C)c1,-9.1%,-13.6%,-0.4%,4.61µM*,8.7,3.66µM*
CCn1c(SCC(=O)Nc2ccc(OC)cc2OC)nc2nc3c(cc2c1=O)COC(C)(C)C3,-2.1%,0.2%,8.2%,-27.7%,u,u
NS(=O)(=O)c1ccc(N/N=C/c2ccccc2Br)cc1,u,-0.2%,u,-3.1%,-106.1*,-20.6%
Cc1cccc(-n2ncc3c(NCCc4ccc(S(N)(=O)=O)cc4)ncnc32)c1,-15.1%,-3.8%,-20.2%,29.1µM*,-12.6,u
COc1cccc(NC(=O)CSc2nc(C3CC3)nc3ccccc23)c1,-24.6%,-1.1%,-21.7%,1.4%,-12.1,-8.6%
COc1ccc(Br)cc1Cn1nnc(C(=O)Nc2ccc(C)cc2C)c1N,x,x,x,-3.3%,x,u
O=C(C[n+]1ccccc1)Nc1ccccc1C(F)(F)F,-2.6%,31.2%,0.9%,-7.7%,13.3,20.4%
COc1ccc(S(=O)(=O)NN(C)C)cc1N(C)S(=O)(=O)c1ccc(Cl)cc1,7.9%,25.3%,-2.1%,3.7%,13.9,12.0%

# Screening results (PubChem BioAssay)
